The results in this text go back to ChEMBL document CHEMBL4513216, “Probing the Open Global Health Chemical Diversity Library for Multistage-Active Starting Points for Next-Generation Antimalarials” (ACS Infect Dis, 2020).

The structures appear in SMILES notation. Out of some 68,000 compounds screened, about 2,700 (4%) showed an effect of 50% or more. Only a selection was taken, and strong results are over-represented in it overall.

This assay relates to Plasmodium berghei. Nature of the assay: Screen against P. berghei liver stage (PbLuc), transformed with Luciferase, at 2uM. The settings on record: tested at 2 uM. The assay is classed as functional, HepG2.
`NC(=O)N1CCCN(CCCSCc2ccccc2)CC1`: the INHIBITION is -16.28%.
Consider `Cc1cc(C)n(CC(C)CNC(=O)N(C)Cc2cc(C)on2)n1` (stereo not drawn), for which the INHIBITION is listed as 0.89%.
Regarding `O=C(NCCc1ccc(Cl)s1)NCc1nnc2n1CCCC2`, the INHIBITION was -19.35%.
Consider `CC(C)C(C)NC(=O)CCN1C(=O)CCc2cc(F)ccc21` (stereo not drawn), for which the INHIBITION was 31.16%.
The same measure for `COc1ncc(-c2ccc(C(N)=O)cc2)c(OC)n1`: 29.41%; for `O=C(O)C1(n2ccc(-c3ccco3)n2)CCN(Cc2cccnc2)CC1`: -30.35%.
The same measure for `CNC(=O)c1n[nH]c2c1C(c1cccc3c1OC(C)(C)C3)CC(=O)N2` (stereo not drawn): 48.21%; for `CCOC(=O)CC(C)Nc1nc(C(C)(C)C)nc2c1cnn2C` (stereo not drawn): -70.6%.
The same measure for `CCn1ccnc1CN1CCN(c2nccc(OC)n2)CC1C` (stereo not drawn): 72.05%; for `CN(C)CC(=O)N1CCN(c2cc(N3CCCC3CO)ncn2)CC1` (stereo not drawn): -23.06%.
As to `CCc1nnsc1C(=O)NCc1c(C)nn(CCOC)c1C`, the INHIBITION came to 24.05%.
As for `Cc1cn2nc(N3CCCC3C(=O)N3CCN(C)CC3)sc2n1` (stereo not drawn), the INHIBITION amounted to 7.67%.
Turning to `Cn1cc(CNC(=O)c2cc3c(s2)CCCCC3)cn1`, the INHIBITION was 36.66%.
Turning to `CCCc1cnc(C)nc1NCCc1nc(C)cc(=O)[nH]1`, the INHIBITION is on record as 20.14%.
For the compound `CC(C)C[C@H](Nc1nc(C2CCCC2)nc2c1cnn2C)C(N)=O`, the INHIBITION is reported as 52.38%.
As to `O=C(c1ccsc1)N1CCN2C[C@H](OCc3ccccn3)C[C@H]2C1`, the INHIBITION worked out at 53.08%.
With `CN1CC(=O)N(c2cnn(C)c2)CC12CCN(Cc1ccccc1)C2` (stereo not drawn), the INHIBITION was 15.96%.
With `CO[C@H]1CO[C@@]2(CCCN(S(=O)(=O)c3ccccc3)C2)C1`, the INHIBITION stood at -1.81%.
Take `Cc1ccc(S(=O)(=O)Nc2ccc(-n3nnn(C)c3=O)cc2)cc1`: the INHIBITION is -2.66%.
In the case of `Cc1cccc(CN2C(=O)CCC23CCN(C(=O)c2ccco2)CC3)c1` it was 70.48%.
Consider `COc1ccc(C(C(=O)O)N2CCC(O)(c3cccnc3)CC2)cc1Cl` (stereo not drawn), for which the INHIBITION was determined as 55.39%.
Regarding `CC(=O)N[C@@H]1CN(C(=O)CC2CCOCC2)C[C@H]1O`, the INHIBITION is listed as -4.48%.
`COC(=O)CSc1nnc(CCNC(=O)OC(C)(C)C)o1`: the INHIBITION was 25.59%.
On to `CCc1c(C(=O)N2CCC3(CCCN(CCO)C3=O)C2)csc1C` (stereo not drawn), for which the INHIBITION was 40.64%.
The same measure for `CCOC(=O)NCC(=O)Nc1nc2ccccc2n1C(C)(C)C`: 30.23%; for `Cc1noc(C(C)N2CCN(c3ncnc4ccccc34)CC2)n1` (stereo not drawn): 4.34%.
On to `CN(Cc1nnc(C2CC2)o1)C1CCCN(c2cccnn2)C1` (stereo not drawn), for which the INHIBITION is on record as -15.05%.
As to `NC(=O)CC1CCCN(c2cncc(OCc3ccccc3)n2)C1` (stereo not drawn), the INHIBITION is reported as 31.78%.
Consider `CCS(=O)(=O)N1CCC(Nc2c(F)cc(C#N)cc2F)CC1`, for which the INHIBITION is 55.17%.
The same measure for `CCCS(=O)(=O)NC(C)C(=O)NCc1ccc(N2CCN(C)CC2)nc1` (stereo not drawn): -34.5%; for `Cc1nc(C)n(CC2CCCN2CC(=O)NC2CCOCC2)n1` (stereo not drawn): 32.76%.
On to `CN(C)C(=O)N1CCn2c(Cn3cccn3)cnc2C1`, for which the INHIBITION is 25.4%.
As for `CN1C(=O)C2(CCN(CCO)C2)c2ccccc21` (stereo not drawn), the INHIBITION was 59.33%.
In the case of `Cc1nc(C(C)C)sc1C(=O)NS(=O)(=O)c1ccc(C#N)cc1` it was 36.12%; in that of `CC(C)c1nn(C)c(N(C)C)c1CNCc1cccnc1N(C)C`, 39.54%; in that of `O=C1CCC[C@]2(CN(S(=O)(=O)N3CCCCC3)C[C@H]2c2cccnc2)N1`, -0.64%.
Turning to `Cc1nc(C)n(CC2CCCCN2CC(=O)Nc2nnc(C)s2)n1` (stereo not drawn), the INHIBITION is reported as 19.97%.
`O=C(N[C@]12CC1CN(C(=O)c1ccco1)C2)c1ccoc1` (stereo partly drawn): the INHIBITION is reported as 14.47%.
The same measure for `COc1cc(C)c(NC(=O)CCn2cccc2)cc1OC`: 30.42%; for `COc1nc2c(cc1C(=O)N1CC[C@H](CO)[C@@H](O)C1)CCC2`: 49.02%; for `CC(NCc1nnc2n1CCCC2)c1nc(-c2cccs2)no1` (stereo not drawn): 26.14%.
For the compound `Cc1c(NCc2ccc(C#N)cc2)cccc1S(=O)(=O)NC1CC1`, the INHIBITION amounted to 21.14%.
For the compound `CC(C)c1cc(NCC(O)c2ccc(F)cc2)n2nccc2n1` (stereo not drawn), the INHIBITION was -25.05%.
For `c1ccc(-c2noc(C3CCN(CCCn4cncn4)CC3)n2)cc1`, the INHIBITION was 57.75%.
In the case of `Cc1noc(C)c1CCC(=O)N1CCN(CCn2cccn2)CC1` it was 2.18%.
On to `COc1cccc2c1OCC(CNC(=O)Cn1ccnc1C)C2` (stereo not drawn), for which the INHIBITION worked out at 50.32%.
With `COc1cn(-c2ccccc2)nc1C(=O)NCCCN1CCCC(C)C1` (stereo not drawn), the INHIBITION is listed as 20.11%.
For the compound `CCS(=O)(=O)CC(=O)Nc1ccccc1N1CCc2ccccc21`, the INHIBITION was 6.07%.
Turning to `CN(C)C(=O)Cc1ccccc1NCc1nc(Cc2ccccc2)no1`, the INHIBITION turned out to be -12.95%.
In the case of `CCOCCN1CCN(Cc2cccc(C(=O)N(C)C)c2)CC1CC` (stereo not drawn), the INHIBITION was determined as 50.05%.
`CSCC(=O)N1CCCC1c1noc(C2CC2)n1` (stereo not drawn): the INHIBITION is recorded as 27.44%.
For the compound `O=C1C[C@H]2[C@@H](CCN2C(=O)c2cscn2)N1Cc1cccnc1`, the INHIBITION was -12.98%.
As for `Cc1noc(C2CCN(C(=O)CCc3ccccn3)CC2)n1`, the INHIBITION is 9.36%.
In the case of `CCc1ccccc1C(=O)N1CCCC1CC(=O)c1cnn(C)c1` (stereo not drawn), the INHIBITION is reported as -7.41%.
Take `COCC1CC2(CCN(C(=O)c3ccccc3C)CC2)CN1C(C)C` (stereo not drawn): the INHIBITION is 24.86%.
Consider `CS(=O)(=O)N1C[C@@H](Oc2ccccn2)[C@H]2OCCC[C@H]21`, for which the INHIBITION is 50.72%.
With `CCCS(=O)(=O)N1CCC2(CCCN(Cc3cccc(F)c3F)C2=O)C1` (stereo not drawn), the INHIBITION is recorded as 50.59%.
The same measure for `CC1(C)CC1(C(=O)N1CC(c2cccnc2)C1)c1ccccc1F` (stereo not drawn): 14.82%; for `CC(C#N)CN(C)Cc1cc(Cl)cc2cccnc12` (stereo not drawn): 28.91%; for `COc1ccsc1C(=O)N1CCCC1c1c(C)nn(C)c1OC` (stereo not drawn): -11.31%.
Consider `COc1ccc(-n2ncc(C(C)NC3CCSCC3)c2C)cc1` (stereo not drawn), for which the INHIBITION is -62.99%.
In the case of `Cc1cc(C)nc(N2CCOC(C)(C(=O)N(C)C)C2)n1` (stereo not drawn) it was 19%; in that of `O=C(Cc1ccc2c(c1)CCO2)N1CCN(c2nccs2)CC1`, -11.34%.
Consider `c1ccc(-c2cccc(-c3ccn(CCN4CCCCC4)n3)c2)nc1`, for which the INHIBITION is reported as 63.1%.
For `COc1ccc(F)cc1S(=O)(=O)N1CCC(Oc2ccc(Cl)cn2)CC1`, the INHIBITION amounted to 54.73%.
For the compound `COCCOc1ccc(NC(=O)N2CCOC(C(N)=O)C2)cc1F` (stereo not drawn), the INHIBITION is listed as 29.89%.
As to `CC(=O)N1CCC(NC(C)c2cnn(-c3ccc(F)cc3F)c2C)CC1` (stereo not drawn), the INHIBITION is 79.21%.
Consider `CC(C)CCc1nc(CNCC2CCCN2c2cccnn2)cs1` (stereo not drawn), for which the INHIBITION was determined as 15.47%.
Turning to `Cc1ccc2cc(C3(O)CCN(C(=O)CSC(C)C)CC3)ccc2n1`, the INHIBITION was 70.17%.
For the compound `Cc1ccc(CN(C(=O)NCC2CCCO2)C2CC2)o1` (stereo not drawn), the INHIBITION turned out to be 57.85%.
For `NS(=O)(=O)CCNC(=O)c1nnn(-c2ccccc2)c1C1CC1`, the INHIBITION is reported as 2.39%.
For `COc1ccc(C(=O)NS(=O)(=O)c2cncc(Br)c2)cc1OC`, the INHIBITION was -10.6%.
On to `CC(C)(O)CCc1cccc(C(=O)N2CCC[C@H]2C(N)=O)c1`, for which the INHIBITION worked out at 6.26%.
As to `Cc1nccn1CC1CCCN1S(=O)(=O)Cc1ccccc1` (stereo not drawn), the INHIBITION worked out at 0.26%.
On to `Cc1cccc(N2CCCC3(C2)CN(S(C)(=O)=O)CCO3)c1` (stereo not drawn), for which the INHIBITION is recorded as -51.66%.
As to `CC(c1ccco1)N(C(=O)c1cc2c([nH]c1=O)CCCC2=O)C1CC1` (stereo not drawn), the INHIBITION is -8.3%.
`CC[C@@H]1N(CC2CCOCC2)CCC[C@]12CCC(=O)N2`: the INHIBITION is on record as 20.88%.
In the case of `CCOC(=O)C1CCCN(c2ccc(-c3nc(C)no3)cn2)C1` (stereo not drawn) it was -9.62%; in that of `O=C(NCc1ccc(Br)c(F)c1)Nc1cn[nH]c1`, 2.31%; in that of `COc1ccc(C[C@H]2CN(C(=O)c3ccn(C)n3)CC[C@H]2OC)cc1`, 15.57%.
Turning to `O=C(c1ccco1)N1CCOCC2(CCN(C3CCOCC3)C2)C1` (stereo not drawn), the INHIBITION stood at -68.56%.
`CN(CC(=O)NCc1cc2ccccc2o1)S(C)(=O)=O`: the INHIBITION is -3.17%.
`CC(=O)N1CCN(Cc2ccncc2)CC2(CC(=O)N(C)C2)C1` (stereo not drawn): the INHIBITION stood at 3.49%.
`COc1ccc(-c2cn([C@H](CO)CC(C)C)nn2)cn1`: the INHIBITION is on record as 79.9%.
`c1cnnc(N2CCCC(NCc3cccc4c3OCO4)C2)c1` (stereo not drawn): the INHIBITION came out at -9.98%.
Regarding `O=C(CSc1ccc2c(c1)OCCO2)NS(=O)(=O)c1cccnc1`, the INHIBITION came out at 16.95%.
`CCOC(=O)c1n[nH]cc1CN1CCOC(Cc2ccccc2)C1` (stereo not drawn): the INHIBITION was -30.18%.
In the case of `Cc1cccc(Cn2cc(C)c(N)n2)c1` it was 62.99%; in that of `Fc1cnc(N2CCC3(CC2)CC(OCc2cccnc2)CO3)nc1` (stereo not drawn), 11.18%; in that of `Cc1ncsc1CCN(C)C(=O)CN1CCCCCC1=O`, 24.36%.
The same measure for `CC(C)[C@@H]1CN(C(=O)C2(c3ccccc3)CC2)C[C@H]1C(=O)O`: 69.67%.
Consider `O=C(c1cnc(C2CC2)nc1O)N1CCN(Cc2ccccc2F)CC1`, for which the INHIBITION is given as 15.34%.
In the case of `COC(=O)c1cc(C2CC2)nc2c(Cl)cnn12` it was 70.37%; in that of `c1cncc(COCC2CN(Cc3ccsc3)Cc3ccnn3C2)c1` (stereo not drawn), -10.99%.
In the case of `CC(C)NC(=O)CC(C)NCc1cc(Cl)ccc1F` (stereo not drawn) it was 52.51%; in that of `CC(C)C(C)(C#N)NC(=O)Cn1cc(Cl)cn1` (stereo not drawn), 26.74%.
In the case of `CCc1cnc(CNC(=O)NC2CC(C)(C)OC2(C)C)s1` (stereo not drawn) it was -1.45%; in that of `COc1cc(NCCNC(=O)c2cc[nH]c2C)cc(OC)c1`, 12.43%.
Consider `COCCN1CCCC2(CCN(c3nccnc3N(C)C)C2)C1=O` (stereo not drawn), for which the INHIBITION is on record as -38.59%.
As for `C=C(C)CN(CC)Cc1nc(C)no1`, the INHIBITION worked out at -12.44%.
Regarding `Cc1ncc(CNC(=O)c2oc3ccccc3c2CN(C)C)s1`, the INHIBITION is -21.47%.
Turning to `CN1CCCC(c2cccc(-c3cccc(C(F)(F)F)c3)n2)C1` (stereo not drawn), the INHIBITION was determined as 38.64%.
In the case of `O=C(COc1coc(CN2CCCCC2)cc1=O)Nc1ccccc1Cl` it was -46.67%; in that of `Cc1cc(C)nc(NCCCC(=O)NCCn2ccc3ccccc32)n1`, -12.76%; in that of `CN1CCCCC1CCC(=O)NCCCn1ncc2ccccc21` (stereo not drawn), 28.19%.
For the compound `Cc1cc2n(n1)CCN(c1nc(N)nc3c1CCNCC3)C2`, the INHIBITION is on record as 17.6%.
Turning to `O=C(C1CCC1)N1CCC2(CCNCC2)C1`, the INHIBITION was 2.94%.
Regarding `CN1CCC(N(C)CCC(=O)N2CCC(Oc3ccc(Cl)cc3)CC2)C1` (stereo not drawn), the INHIBITION was found to be 8.75%.
